# Measured values taken from PubChem BioAssay (Tox21).
# Records with an inconclusive call do not appear. Where a call stands in place of a potency, no number is given. Calls of active or inactive are those of the source. Unless noted, calls come from the whole dose curve; as a rule, active = well fitted curve in the direction sought with a large enough effect in the repeat runs; inconclusive = weak or mixed curves; inactive = no such curve, though single readings can be large; an effect the other way counts as inactive or inconclusive.
# Legend:
# [1] = qHTS assay to identify small molecule agonists of the sonic hedgehog signaling (Shh) pathway (AID 1259368; calls by dose curve;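 note: NIH/3T3-derived 3T3Gli1-Luc cells carrying a stable Gli1-driven firefly luciferase reporter; series mostly up to about 92 µM; nearly all actives have a fitted effect of over 15% in size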)
# Procedure, shortened: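 Steps: seed 3T3 Gli1-Luc cells, incubate 4 hr at 37 C, pin-transfer compounds in DMSO alongside a positive control, incubate 24 hr, add luciferase detection reagent, wait 30 min at room temperature, read luminescence.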
# [2] = qHTS assay to identify small molecule antagonists of the sonic hedgehog signaling (Shh) pathway (AID 1259369; calls by dose curve; note: potency is the fitted concentration of half-maximal effect; nearly all actives have a fitted effect of over 45% in size)
# Procedure, shortened: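 Inhibition of Shh signalling is measured as reduced Gli1-response-element firefly luciferase output in an NIH/3T3-derived stable reporter clone stimulated with conditioned medium for 24hr.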
# [3] = biological target: Androgen receptor (Homo sapiens) (UniProt P10275); test: qHTS assay to identify small molecule agonists of the androgen receptor (AR) signaling pathway in the presence of an antagonist (AID 1259381; calls by dose curve; note: nearly all actives have a fitted effect of over 15% in size)
# Procedure, shortened: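 Cells are MDA-kb2 (human breast carcinoma, MMTV-luc, AR/GR responsive). Nilutamide is present at 3.0uM final throughout; compounds are added at 15 concentrations and incubated 16hr at 37C before ONE-Glo luminescence detection.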
# [4] = qHTS assay to identify small molecule antagonists of the estrogen receptor beta (ER-beta) signaling pathway - cell viability counter screen (AID 1259382); note: nearly all actives have a fitted effect of over 55% in size; note: potency is the fitted concentration of half-maximal effect
# Procedure, shortened: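 Following a 6 hr plating period, HEK293T cells carrying a UAS-driven beta-lactamase reporter under ER-beta control received compounds and 1nM E2 (final). After 16 hr at 37C and 2 hr substrate loading, CellTiter-Glo luminescence indicated viability.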
# [5] = qHTS assay to identify small molecule agonists or antagonists of the thyroid stimulating hormone receptor (TSHR) signaling pathway - wild type cell line counter screen (AID 1259384; calls by dose curve)
# Procedure, shortened: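 Counter screen in untransfected Hek293: compounds (15-point titration, triplicate) plus phosphodiesterase inhibitor Ro20-1724 added after 18 h plating; 30 min RT. Intracellular cAMP via competitive d2/cryptate immunoassay, 1 h incubation.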
# [6] = biological target: Thyrotropin receptor (Homo sapiens) (UniProt P16473); test: qHTS assay to identify small molecule antagonists of the thyroid stimulating hormone receptor (TSHR) signaling pathway (AID 1259385; calls by dose curve; note: nearly all actives have a fitted effect of over 20% in size)
# Procedure, shortened: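 Antagonist mode: compound-treated TSHR-expressing HEK293 cells were stimulated with 1.5 ng/mL TSH (final) in presence of Ro20-1724 for 30 min at RT. HTRF cAMP detection after 1 h; each compound tested at 15 concentrations, triplicate.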
# [7] = qHTS assay to identify small molecule agonists of the estrogen receptor alpha (ER-alpha) signaling pathway in the presence of an antagonist - cell viability counter screen (AID 1259386);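 note: series mostly up to about 92 µM; cells exposed to compounds for 22 h at 37 °C before the viability read; nearly all actives have a fitted effect of over 30% in size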
# Procedure, shortened: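 Cells are starved of estrogens for 5 days in charcoal-stripped serum, seeded for 24hr and co-treated with ICI-182,780 (10.0nM final) and test compounds. After 22hr at 37C, viability is read as CellTiter-Fluor fluorescence.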
# [8] = biological target: Progesterone receptor (Homo sapiens) (UniProt P06401); test: qHTS assay to identify small molecule agonists of the progesterone receptor (PR) signaling pathway (AID 1346784; calls by dose curve; note: nearly all actives have a fitted effect of over 30% in size)
# Procedure, shortened: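 Using charcoal-stripped serum (2%) to limit endogenous steroids, PR-UAS-bla HEK 293T cells received compounds for 16 hr at 37C after 6 hr plating; beta-lactamase FRET fluorescence was recorded following 2 hr substrate loading at room temperature.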
# [9] = qHTS assay to identify small molecule antagonists of the TGF-beta/Smad signaling pathway - cell viability counter screen (AID 1346824); note: nearly all actives have a fitted effect of over 50% in size
# Procedure, shortened: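 Cytotoxicity counter-screen run in the same wells as the beta-lactamase Smad reporter read: CellTiter-Glo luminescence after 30 min at room temperature. HEK 293T SBE-bla cells had 5 hr compound exposure at 37 C with TGF-beta1 (0.25 ng/mL stock).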
# [10] = qHTS assay to identify small molecule agonists of the TGF-beta/Smad signaling pathway - cell viability counter screen (AID 1346829); note: top concentration of the series differs between compounds; nearly all actives have a fitted effect of over 45% in size
# Procedure, shortened: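 Here the cytotoxicity of library compounds is measured in SBE-bla HEK 293T cells treated for 5 hr, using CellTiter-Glo added to wells already read for the beta-lactamase reporter.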
# [11] = qHTS assay to identify small molecule agonists of the TGF-beta/Smad signaling pathway (AID 1346859; active = well fitted activation curve with a large enough effect in the signal ratio in the repeat runs, not every such curve was filed as active; the % refers to the signal ratio; note: series mostly up to about 77 µM)
# Procedure, shortened: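 Stable Smad binding element-beta-lactamase HEK 293T cells; 5 hr compound exposure at 37 C under 5% CO2; 2 hr room-temperature substrate step; fluorescence excited at 405 nm, collected at 460 nm and 530 nm.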
# [12] = biological target: Thyrotropin-releasing hormone receptor (Homo sapiens) (UniProt P34981); test: qHTS assay to identify small molecule antagonists of the thyrotropin-releasing hormone receptor (TRHR) signaling pathway (AID 1346877; active = well fitted inhibition curve with a large enough effect in the repeat runs, not every such curve was filed as active; note: series mostly up to about 51 µM)
# Procedure, shortened: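 Cells (TRHR-HEK293) are plated and kept 18 h at 37 °C/5% CO2. A calcium-sensitive dye is added for 2 h, compound follows for 5 min at room temperature, and TRH is then given at 1 nM final.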
# [13] = biological target: Estrogen receptor beta (Homo sapiens) (UniProt Q92731); test: qHTS assay to identify small molecule agonists of the estrogen receptor beta (ER-beta) signaling pathway (AID 1259377; active = well fitted activation curve with a large enough effect in the signal ratio in the repeat runs, not every such curve was filed as active; the % refers to the signal ratio; note: potency is the fitted concentration of half-maximal effect)
# Procedure, shortened: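 In HEK293T cells bearing a UAS-beta-lactamase reporter under ER-beta control, DMSO-delivered compounds were incubated for 16 hr at 37C. Activity was detected as fluorescence 2 hours after LiveBLAzer B/G FRET substrate addition.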
# [14] = biological target: Estrogen receptor beta (Homo sapiens) (UniProt Q92731); test: qHTS assay to identify small molecule antagonists of the estrogen receptor beta (ER-beta) signaling pathway (AID 1259378; active = well fitted inhibition curve with a large enough effect in the signal ratio in the repeat runs, not every such curve was filed as active; the % refers to the signal ratio; note: potency is the fitted concentration of half-maximal effect)
# Procedure, shortened: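 Antagonist mode: compounds added to beta-lactamase reporter HEK293T ER-beta-UAS cells stimulated with E2 (1nM final), 16 hr at 37C. LiveBLAzer B/G FRET substrate, 2 hours room temperature, fluorescence read-out.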
# [15] = qHTS assay to identify small molecule agonists of the androgen receptor (AR) signaling pathway in the presence of an antagonist - cell viability counter screen (AID 1259379);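 note: MDA-kb2 human breast cancer cells carrying an MMTV luciferase reporter; series mostly up to about 92 µM; nearly all actives have a fitted effect of over 25% in size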
# Procedure, shortened: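 Fluorescence from CellTiter-Fluor, added after 15 hr and read 1 hr later, gave cell viability. Cells were MDA-kb2 exposed to compounds (15 concentrations) in the presence of 3.0uM nilutamide at 37C, 0% CO2.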
# [16] = qHTS assay to identify small molecule agonists of the estrogen receptor beta (ER-beta) signaling pathway - cell viability counter screen (AID 1259380); note: nearly all actives have a fitted effect of over 30% in size; note: potency is the fitted concentration of half-maximal effect
# Procedure, shortened: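 Same-well viability counter screen. Cells: ER-beta-UAS-bla HEK293T, plated 6 hr before compound, in 2% charcoal-stripped FBS. Compound exposure 16 hr, 37C; viability by CellTiter-Glo luminescence after 30 min at room temperature.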
# [17] = qHTS assay to identify small molecule antagonists of the progesterone receptor (PR) signaling pathway - cell viability counter screen (AID 1346798); note: nearly all actives have a fitted effect of over 50% in size; note: potency is the fitted concentration of half-maximal effect
# Procedure, shortened: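 ATP content as viability readout: CellTiter-Glo luminescence, 30 min room temperature, in PR-UAS-bla HEK293T cells after 16 hr compound/R5020 treatment at 37C and 5% CO2.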
# [18] = biological target: Progesterone receptor (Homo sapiens) (UniProt P06401); test: qHTS assay to identify small molecule antagonists of the progesterone receptor (PR) signaling pathway (AID 1346795; active = well fitted inhibition curve with a large enough effect in the signal ratio in the repeat runs, not every such curve was filed as active; the % refers to the signal ratio)
# Procedure, shortened: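 Inhibition of R5020-induced (1 nM final) beta-lactamase reporter signal in PR-UAS-bla HEK293T cells was scored by FRET fluorescence after overnight (16 hr) compound treatment.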
# [19] = biological target: Estrogen receptor (Homo sapiens) (UniProt P03372); test: qHTS assay to identify small molecule agonists of the estrogen receptor alpha (ER-alpha) signaling pathway in the presence of an antagonist (AID 1259383; calls by dose curve; note: nearly all actives have a fitted effect of over 15% in size; note: potency is the fitted concentration of half-maximal effect; for activation: top concentration of the series differs between compounds)
# Procedure, shortened: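 Cells are hormone-deprived for 5 days (charcoal-stripped FBS, no phenol red), plated for 24hr, spiked with 10.0nM ICI-182,780, then dosed at 15 concentrations. After 22hr at 37C, ONE-Glo luminescence reports ERE-luciferase activity.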
# [20] = qHTS assay to identify small molecule agonists of the progesterone receptor (PR) signaling pathway - cell viability counter screen (AID 1346799; calls by dose curve; note: nearly all actives have a fitted effect of over 45% in size; note: potency is the fitted concentration of half-maximal effect)
# Procedure, shortened: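 Cytotoxicity in PR-bla HEK293T cells: 16 h compound, 37C; CellTiter-Glo added post-FRET read; luminescence after 30 min RT.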
# Thyrotropin receptor (Homo sapiens), sequence (P16473 whole entry, looked up): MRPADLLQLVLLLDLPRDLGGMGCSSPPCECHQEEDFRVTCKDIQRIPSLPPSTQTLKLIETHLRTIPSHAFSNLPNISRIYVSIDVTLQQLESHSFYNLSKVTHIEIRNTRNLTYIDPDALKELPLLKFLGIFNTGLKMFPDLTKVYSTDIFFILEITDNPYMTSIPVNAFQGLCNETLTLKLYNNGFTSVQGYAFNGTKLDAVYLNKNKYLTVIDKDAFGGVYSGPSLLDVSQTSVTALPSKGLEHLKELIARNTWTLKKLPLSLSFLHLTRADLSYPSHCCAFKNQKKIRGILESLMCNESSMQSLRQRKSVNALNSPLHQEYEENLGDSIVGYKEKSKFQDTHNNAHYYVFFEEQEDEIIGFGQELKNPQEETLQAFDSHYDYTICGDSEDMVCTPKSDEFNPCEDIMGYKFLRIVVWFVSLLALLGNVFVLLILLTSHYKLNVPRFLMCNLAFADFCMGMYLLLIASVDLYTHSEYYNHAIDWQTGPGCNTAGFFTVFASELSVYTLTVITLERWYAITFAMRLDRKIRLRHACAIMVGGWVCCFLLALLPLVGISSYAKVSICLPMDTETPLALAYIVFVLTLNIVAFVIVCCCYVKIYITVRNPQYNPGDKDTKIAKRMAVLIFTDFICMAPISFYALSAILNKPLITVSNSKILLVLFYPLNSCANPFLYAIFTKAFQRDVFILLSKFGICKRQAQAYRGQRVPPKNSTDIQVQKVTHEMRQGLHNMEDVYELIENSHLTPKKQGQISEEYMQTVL
# Thyrotropin-releasing hormone receptor (Homo sapiens), sequence (P34981 whole entry, looked up): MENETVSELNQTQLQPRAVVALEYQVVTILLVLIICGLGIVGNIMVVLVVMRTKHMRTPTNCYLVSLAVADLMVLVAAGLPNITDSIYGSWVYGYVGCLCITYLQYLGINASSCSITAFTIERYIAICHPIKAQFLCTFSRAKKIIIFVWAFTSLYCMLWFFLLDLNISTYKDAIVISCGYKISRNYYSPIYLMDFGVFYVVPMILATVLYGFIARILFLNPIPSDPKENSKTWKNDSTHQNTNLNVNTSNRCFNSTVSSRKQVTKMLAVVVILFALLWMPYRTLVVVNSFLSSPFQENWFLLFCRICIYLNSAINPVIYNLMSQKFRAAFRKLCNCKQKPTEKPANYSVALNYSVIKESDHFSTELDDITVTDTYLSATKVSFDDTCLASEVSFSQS
# Estrogen receptor beta (Homo sapiens), sequence (Q92731 whole entry, looked up): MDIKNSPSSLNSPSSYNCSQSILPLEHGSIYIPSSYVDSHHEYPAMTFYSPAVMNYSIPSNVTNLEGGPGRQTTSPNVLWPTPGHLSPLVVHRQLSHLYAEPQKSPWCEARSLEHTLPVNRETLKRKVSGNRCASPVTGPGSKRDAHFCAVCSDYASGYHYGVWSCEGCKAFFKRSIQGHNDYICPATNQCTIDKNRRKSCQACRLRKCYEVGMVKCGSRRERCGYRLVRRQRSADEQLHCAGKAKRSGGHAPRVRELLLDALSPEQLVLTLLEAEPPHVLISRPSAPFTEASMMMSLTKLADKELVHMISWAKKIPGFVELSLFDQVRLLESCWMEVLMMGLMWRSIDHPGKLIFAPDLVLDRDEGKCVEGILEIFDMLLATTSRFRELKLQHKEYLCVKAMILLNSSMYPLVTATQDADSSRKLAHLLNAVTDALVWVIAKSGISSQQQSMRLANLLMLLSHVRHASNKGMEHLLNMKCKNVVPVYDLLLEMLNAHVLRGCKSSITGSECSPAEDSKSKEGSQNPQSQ
# Progesterone receptor (Homo sapiens), sequence (P06401 whole entry, looked up): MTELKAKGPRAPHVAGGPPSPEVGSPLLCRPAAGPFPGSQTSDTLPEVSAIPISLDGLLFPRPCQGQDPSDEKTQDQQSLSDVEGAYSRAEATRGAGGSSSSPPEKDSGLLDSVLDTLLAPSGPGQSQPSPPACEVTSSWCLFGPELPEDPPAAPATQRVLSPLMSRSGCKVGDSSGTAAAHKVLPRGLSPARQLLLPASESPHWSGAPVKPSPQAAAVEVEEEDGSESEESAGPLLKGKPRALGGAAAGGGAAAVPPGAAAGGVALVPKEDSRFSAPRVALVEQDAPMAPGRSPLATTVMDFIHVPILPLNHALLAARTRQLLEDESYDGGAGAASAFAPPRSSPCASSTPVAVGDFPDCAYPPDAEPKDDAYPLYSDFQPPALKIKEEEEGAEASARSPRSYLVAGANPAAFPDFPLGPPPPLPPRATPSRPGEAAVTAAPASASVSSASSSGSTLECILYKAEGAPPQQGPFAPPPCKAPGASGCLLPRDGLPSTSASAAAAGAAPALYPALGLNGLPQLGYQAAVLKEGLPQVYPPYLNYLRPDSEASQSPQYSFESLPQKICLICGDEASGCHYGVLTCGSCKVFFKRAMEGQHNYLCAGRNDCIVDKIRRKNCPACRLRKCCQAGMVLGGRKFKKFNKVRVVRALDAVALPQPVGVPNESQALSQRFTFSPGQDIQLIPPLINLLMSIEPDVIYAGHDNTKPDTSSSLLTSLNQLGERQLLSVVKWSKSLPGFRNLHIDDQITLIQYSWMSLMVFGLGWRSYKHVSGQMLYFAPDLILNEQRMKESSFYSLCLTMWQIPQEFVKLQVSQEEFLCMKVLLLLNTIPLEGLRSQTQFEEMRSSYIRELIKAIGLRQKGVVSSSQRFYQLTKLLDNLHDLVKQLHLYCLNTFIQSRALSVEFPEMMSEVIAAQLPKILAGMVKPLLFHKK
# Estrogen receptor (Homo sapiens), sequence (P03372 whole entry, looked up): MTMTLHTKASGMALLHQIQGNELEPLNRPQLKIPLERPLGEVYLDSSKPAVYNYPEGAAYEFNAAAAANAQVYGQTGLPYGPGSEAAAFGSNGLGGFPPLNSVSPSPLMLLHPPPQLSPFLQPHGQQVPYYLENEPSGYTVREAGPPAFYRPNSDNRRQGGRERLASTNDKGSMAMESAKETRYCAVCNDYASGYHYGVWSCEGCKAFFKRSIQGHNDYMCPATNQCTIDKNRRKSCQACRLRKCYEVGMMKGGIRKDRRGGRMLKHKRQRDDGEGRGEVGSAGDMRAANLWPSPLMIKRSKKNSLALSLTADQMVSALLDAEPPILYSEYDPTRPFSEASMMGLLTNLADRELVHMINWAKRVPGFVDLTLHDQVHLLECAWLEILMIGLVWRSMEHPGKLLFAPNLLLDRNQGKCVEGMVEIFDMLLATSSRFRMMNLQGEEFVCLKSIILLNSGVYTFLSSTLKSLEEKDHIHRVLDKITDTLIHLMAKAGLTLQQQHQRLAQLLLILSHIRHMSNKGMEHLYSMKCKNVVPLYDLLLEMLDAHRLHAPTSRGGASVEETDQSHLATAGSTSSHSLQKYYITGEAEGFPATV
# Androgen receptor (Homo sapiens), sequence (P10275 whole entry, looked up): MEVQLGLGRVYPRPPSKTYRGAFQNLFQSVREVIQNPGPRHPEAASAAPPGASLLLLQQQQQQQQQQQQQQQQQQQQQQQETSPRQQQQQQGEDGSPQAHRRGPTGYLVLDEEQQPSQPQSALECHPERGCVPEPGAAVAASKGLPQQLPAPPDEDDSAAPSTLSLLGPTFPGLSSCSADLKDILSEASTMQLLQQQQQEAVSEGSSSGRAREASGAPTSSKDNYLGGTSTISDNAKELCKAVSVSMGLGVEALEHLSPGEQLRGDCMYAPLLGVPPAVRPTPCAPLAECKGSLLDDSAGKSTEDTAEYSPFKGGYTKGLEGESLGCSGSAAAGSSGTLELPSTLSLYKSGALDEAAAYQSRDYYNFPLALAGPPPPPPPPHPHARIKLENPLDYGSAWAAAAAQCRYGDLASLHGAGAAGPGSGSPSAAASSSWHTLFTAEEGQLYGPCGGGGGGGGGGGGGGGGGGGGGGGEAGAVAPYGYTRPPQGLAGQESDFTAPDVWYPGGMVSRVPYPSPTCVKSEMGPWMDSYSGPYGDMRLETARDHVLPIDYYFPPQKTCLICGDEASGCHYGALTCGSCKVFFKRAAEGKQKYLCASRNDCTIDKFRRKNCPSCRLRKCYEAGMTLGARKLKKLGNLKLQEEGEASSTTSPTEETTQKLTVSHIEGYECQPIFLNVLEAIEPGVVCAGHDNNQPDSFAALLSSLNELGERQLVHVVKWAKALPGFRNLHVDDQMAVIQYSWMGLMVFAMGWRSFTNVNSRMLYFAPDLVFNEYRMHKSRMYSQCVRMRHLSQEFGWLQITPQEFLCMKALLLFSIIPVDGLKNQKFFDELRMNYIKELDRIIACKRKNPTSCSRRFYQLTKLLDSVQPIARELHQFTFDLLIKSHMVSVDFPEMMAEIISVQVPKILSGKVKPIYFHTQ
SMILES,Potency [1],Potency [2],Potency [3],Potency [4],outcome [5],Potency [6],Potency [7],Potency [8],Potency [9],Potency [10],Potency [11],outcome [12],Potency [13],Potency [14],Potency [15],Potency [16],Potency [17],Potency [18],Potency [19],Potency [20]
CC[C@]1(O)C[C@H]2CN(CCc3c([nH]c4ccccc34)[C@@](C(=O)OC)(c3cc4c(cc3OC)N(C=O)[C@H]3[C@@](O)(C(=O)OC)[C@H](OC(C)=O)[C@]5(CC)C=CCN6CC[C@]43[C@@H]65)C2)C1,inactive,0.0266 µM (active),inactive,inactive,inactive,inactive,inactive,inactive,inactive,inactive,inactive,inactive,–,–,–,–,–,–,–,–
CC/C=C1/OC(=O)c2ccccc21,inactive,–,inactive,inactive,–,–,inactive,inactive,inactive,inactive,inactive,inactive,inactive,inactive,inactive,inactive,inactive,–,–,–
O=C(O)CCCCCCCCCCCBr,inactive,–,–,–,–,–,–,inactive,inactive,inactive,–,inactive,inactive,inactive,inactive,–,inactive,inactive,–,–
C/C=C(/C(=C/C)c1ccc(O)cc1)c1ccc(O)cc1,inactive,–,–,inactive,inactive,inactive,–,inactive,inactive,inactive,inactive,inactive,0.0019 µM (active),–,inactive,inactive,inactive,–,0.015 µM (active),–
O=C(O)CCC(=O)C(=O)O,inactive,–,–,inactive,inactive,inactive,inactive,inactive,inactive,inactive,inactive,–,inactive,–,inactive,inactive,inactive,inactive,inactive,–
C1COC1,inactive,–,inactive,inactive,inactive,inactive,inactive,inactive,inactive,inactive,inactive,inactive,inactive,inactive,inactive,inactive,inactive,–,–,inactive
CC1(C)[C@@H](OC(=O)CCC(=O)O)CC[C@]2(C)[C@H]3C(=O)C=C4[C@@H]5C[C@@](C)(C(=O)O)CC[C@]5(C)CC[C@@]4(C)[C@]3(C)CC[C@@H]12,inactive,–,–,inactive,inactive,inactive,inactive,inactive,inactive,inactive,inactive,inactive,inactive,–,inactive,inactive,–,inactive,–,inactive
O=c1[nH]c2ccc(Cl)cc2o1,inactive,–,–,inactive,inactive,inactive,inactive,inactive,inactive,inactive,inactive,–,inactive,inactive,inactive,inactive,inactive,inactive,–,–
CC(=O)OCC[N+](C)(C)C,inactive,–,–,inactive,inactive,inactive,inactive,inactive,inactive,inactive,inactive,inactive,inactive,inactive,inactive,inactive,inactive,–,–,inactive
C[C@@H](CN(C)C)CN1c2ccccc2Sc2ccccc21,inactive,–,–,21.1 µM (active),–,–,inactive,inactive,inactive,inactive,inactive,–,inactive,23.7 µM (active),–,18.8 µM (active),18.8 µM (active),–,inactive,10.6 µM (active)
Cc1cscn1,inactive,–,inactive,inactive,inactive,inactive,inactive,inactive,inactive,inactive,inactive,–,inactive,inactive,inactive,inactive,inactive,inactive,inactive,–
CN1C(C(=O)Nc2ccccn2)=C(O)c2sccc2S1(=O)=O,inactive,–,–,inactive,–,–,–,inactive,inactive,inactive,inactive,inactive,inactive,inactive,inactive,inactive,inactive,inactive,inactive,–
CC(C)Nc1cccnc1N1CCN(C(=O)c2cc3cc(NS(C)(=O)=O)ccc3[nH]2)CC1,inactive,–,–,–,inactive,inactive,inactive,inactive,inactive,inactive,inactive,–,inactive,inactive,inactive,26.6 µM (active),–,–,inactive,inactive
CC1CC(C)C(=O)C1=O (configuration not stated),inactive,–,–,inactive,inactive,inactive,inactive,inactive,inactive,inactive,inactive,inactive,inactive,inactive,inactive,inactive,inactive,inactive,–,inactive
Cc1cc2c(OCC(CNC(C)(C)C)OC(=O)c3ccccc3)cccc2[nH]1 (configuration not stated),inactive,–,–,–,inactive,inactive,inactive,inactive,inactive,inactive,inactive,–,inactive,inactive,–,inactive,inactive,inactive,inactive,–
CN1CCCN=C1COC(=O)C(O)(c1ccccc1)C1CCCCC1 (configuration not stated),inactive,–,–,–,inactive,–,inactive,inactive,inactive,inactive,inactive,–,inactive,inactive,inactive,inactive,inactive,inactive,inactive,inactive
